# Data taken from PMC5540273 (PLoS ONE, 2017).
# “And” between values parts separate entries of the source, which are not always exact repeats. Equal values may be shown once. Read-outs that look alike come from different tables or passages of the source.
# What was measured:
# [1] = system: MYO3B; settings: concentration: 1 μM, replicates: in singlicate, n = 1
# [2] = system: T1, NDR1; settings: concentration: 1 μM, replicates: in singlicate, n = 1
# T1 construct: gene STK38
# [3] = system: NDR2; settings: concentration: 1 μM, replicates: in singlicate, n = 1
# [4] = system: NEK10; settings: concentration: 1 μM, replicates: in singlicate; n = 1
# [5] = system: NEK11; settings: concentration: 1 μM, replicates: in singlicate; n = 1
# [6] = system: NEK1; settings: concentration: 1 μM, replicates: in singlicate, n = 1
# [7] = system: NEK2; settings: concentration: 1 μM, replicates: in singlicate, n = 1
# [8] = system: NEK3; settings: concentration: 1 μM, replicates: in singlicate, n = 1
# [9] = system: NEK4; settings: concentration: 1 μM, replicates: in singlicate; n = 1
# [10] = system: NEK5; settings: concentration: 1 μM, replicates: in singlicate, n = 1
# [11] = system: NEK6; settings: concentration: 1 μM, replicates: in singlicate; n = 1
# [12] = system: NEK7; settings: concentration: 1 μM, replicates: in singlicate, n = 1
# [13] = system: NEK9; settings: concentration: 1 μM, replicates: in singlicate, n = 1
# [14] = system: T2, NIK; settings: concentration: 1 μM, replicates: in singlicate, n = 1
# T2 construct: gene MAP3K14
# [15] = system: T3, NIM1; settings: concentration: 1 μM, replicates: in singlicate, n = 1
# T3 construct: gene MGC42105
# [16] = system: NLK; settings: concentration: 1 μM, replicates: in singlicate, n = 1
# [17] = system: T4, OSR1; settings: concentration: 1 μM, replicates: in singlicate; n = 1
# T4 construct: gene OXSR1
# [18] = system: PAK1; settings: concentration: 1 μM, replicates: in singlicate, n = 1
# [19] = system: PAK2; settings: concentration: 1 μM, replicates: in singlicate, n = 1
# [20] = system: PAK3; settings: concentration: 1 μM, replicates: in singlicate, n = 1
# 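Further: KINOMEscan kinase panel screen.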
compound,measurement,setting,value
COc1ccc(COc2cc(-n3cnc4ccccc43)sc2C(N)=O)cc1 [GSK1024304],%Inh,[1],0%
same,%Inh,[2],6%
same,%Inh,[3],0%
same,%Inh,[4],19%
same,%Inh,[5],0%
same,%Inh,[6],0%
same,%Inh,[7],0%
same,%Inh,[8],0%
same,%Inh,[9],0%
same,%Inh,[10],7%
same,%Inh,[11],0%
same,%Inh,[12],0%
same,%Inh,[13],5%
same,%Inh,[14],10%
same,%Inh,[15],28%
same,%Inh,[16],0%
same,%Inh,[17],14%
same,%Inh,[18],1%
same,%Inh,[19],4%
same,%Inh,[20],1%
Cc1cccc(-c2nc(Nc3ccc4ncsc4c3)c3ccccc3n2)n1 [GW867588],%Inh,[1],16%
same,%Inh,[2],14%
same,%Inh,[3],4%
same,%Inh,[4],5%
same,%Inh,[5],0%
same,%Inh,[6],0%
same,%Inh,[7],0%
same,%Inh,[8],0%
same,%Inh,[9],0%
same,%Inh,[10],0%
same,%Inh,[11],8%
same,%Inh,[12],0%
same,%Inh,[13],0%
same,%Inh,[14],0%
same,%Inh,[15],17%
same,%Inh,[16],14%
same,%Inh,[17],0%
same,%Inh,[18],0%
same,%Inh,[19],45%
same,%Inh,[20],19%
O=C(NOCC1CC1)c1ccc(F)c(F)c1Nc1ccc(I)cc1Cl,%Inh,[1],0%
same,%Inh,[2],0%
same,%Inh,[3],0%
same,%Inh,[4],0%
same,%Inh,[5],0%
same,%Inh,[6],0%
same,%Inh,[7],0%
same,%Inh,[8],26%
same,%Inh,[9],0%
same,%Inh,[10],0%
same,%Inh,[11],0%
same,%Inh,[12],0%
same,%Inh,[13],0%
same,%Inh,[14],0%
same,%Inh,[15],0%
same,%Inh,[16],0%
same,%Inh,[17],0%
same,%Inh,[18],0%
same,%Inh,[19],0%
same,%Inh,[20],0%
CN(C(=O)c1ccc(-c2cc(-c3c[nH]nc3-c3ccccn3)ccn2)cc1)C1CCOCC1 [GW810083],%Inh,[1],0%
same,%Inh,[2],3%
same,%Inh,[3],0%
same,%Inh,[4],0%
same,%Inh,[5],9%
same,%Inh,[6],0%
same,%Inh,[7],0%
same,%Inh,[8],16%
same,%Inh,[9],0%
same,%Inh,[10],7%
same,%Inh,[11],6%
same,%Inh,[12],6%
same,%Inh,[13],18%
same,%Inh,[14],29%
same,%Inh,[15],20%
same,%Inh,[16],0%
same,%Inh,[17],0%
same,%Inh,[18],0%
same,%Inh,[19],0%
same,%Inh,[20],0%
Cc1nnc(-c2ccc3ncc(-c4ccc(S(C)=O)cc4)n3c2)o1 (stereo not shown),%Inh,[1],0%
same,%Inh,[2],0%
same,%Inh,[3],0%
same,%Inh,[4],0%
same,%Inh,[5],0%
same,%Inh,[6],0%
same,%Inh,[7],12%
same,%Inh,[8],36%
same,%Inh,[9],0%
same,%Inh,[10],0%
same,%Inh,[11],12%
same,%Inh,[12],0%
same,%Inh,[13],0%
same,%Inh,[14],0%
same,%Inh,[15],0%
same,%Inh,[16],0%
same,%Inh,[17],9%
same,%Inh,[18],17%
same,%Inh,[19],3%
same,%Inh,[20],0%
Cc1ccc(C(=O)NCC(N)=O)cc1-n1c(C)cc(OCc2ccc(F)cc2F)c(Br)c1=O,%Inh,[1],15%
same,%Inh,[2],24%
same,%Inh,[3],13%
same,%Inh,[4],0%
same,%Inh,[5],0%
same,%Inh,[6],0%
same,%Inh,[7],10%
same,%Inh,[8],29%
same,%Inh,[9],0%
same,%Inh,[10],0%
same,%Inh,[11],4%
same,%Inh,[12],12%
same,%Inh,[13],4%
same,%Inh,[14],0%
same,%Inh,[15],0%
same,%Inh,[16],14%
same,%Inh,[17],0%
same,%Inh,[18],16%
same,%Inh,[19],14%
same,%Inh,[20],37%
COc1cc(Nc2nccc(N3CCC(NC(=O)c4cccc(NC(C)=O)c4)C3)n2)cc(OC)c1OC (stereo not shown) [GSK1379754],%Inh,[1],0%
same,%Inh,[2],19%
same,%Inh,[3],0%
same,%Inh,[4],20%
same,%Inh,[5],0%
same,%Inh,[6],48%
same,%Inh,[7],7%
same,%Inh,[8],54%
same,%Inh,[9],24%
same,%Inh,[10],100%
same,%Inh,[11],37%
same,%Inh,[12],68%
same,%Inh,[13],49%
same,%Inh,[14],23%
same,%Inh,[15],5%
same,%Inh,[16],0%
same,%Inh,[17],6%
same,%Inh,[18],20%
same,%Inh,[19],20%
same,%Inh,[20],26%
O=C(NCCNc1ccnc(Nc2ccc(F)cc2)n1)Nc1ccccc1F [GSK1379880],%Inh,[1],0%
same,%Inh,[2],0%
same,%Inh,[3],0%
same,%Inh,[4],12%
same,%Inh,[5],0%
same,%Inh,[6],0%
same,%Inh,[7],0%
same,%Inh,[8],11%
same,%Inh,[9],15%
same,%Inh,[10],0%
same,%Inh,[11],0%
same,%Inh,[12],0%
same,%Inh,[13],11%
same,%Inh,[14],9%
same,%Inh,[15],14%
same,%Inh,[16],28%
same,%Inh,[17],20%
same,%Inh,[18],2%
same,%Inh,[19],0%
same,%Inh,[20],0%
Cl.Cl.Cl.Fc1ccc(-c2ncn(C3CCNCC3)c2-c2ccnc(Nc3ccccc3)n2)cc1 [SB-238039],%Inh,[1]; 1 µM,20% and 21%
same,%Inh,[2]; 1 µM,37% and 6%
same,%Inh,[3]; 1 µM,8% and 0%
same,%Inh,[6]; 1 µM,15% and 0%
same,%Inh,[7]; 1 µM,0% and 2%
same,%Inh,[8]; 1 µM,23% and 29%
same,%Inh,[10]; 1 µM,0% and 15%
same,%Inh,[12]; 1 µM,0% and 24%
same,%Inh,[13]; 1 µM,0% and 19%
same,%Inh,[14]; 1 µM,5% and 12%
same,%Inh,[15]; 1 µM,35% and 19%
same,%Inh,[16]; 1 µM,90.5% and 89%
same,%Inh,[18]; 1 µM,16% and 0%
same,%Inh,[19]; 1 µM,51% and 14%
same,%Inh,[20]; 1 µM,43% and 50%
